Data taken from PubChem BioAssay AID1159580 (chemical genetic matrix, 2015).
The campaign covered roughly 5,500 compounds. About 2,000 (36%) were called active. Roughly 18% stayed inconclusive and do not appear here. Rule as the data show it: active = normalized growth mostly below about 0.91 (no sharp cut-off); inconclusive = no clear call, values can overlap the other calls; inactive = mostly above about 0.92. Some of the results follow.

Assay: chemical genetic growth profiling, strain panel (AID 1159580);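 also: tested at 20 µM; growth read once vehicle control cultures reached saturation at 30 °C; 1 = growth at the plate median or of vehicle wells; lower values mean less growth of the strain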
Settings: S. cerevisiae deletion strains, growth OD

Measured: normalized growth

O=C1c2ccc(O)c(O)c2C(=O)c2c(O)ccc(O)c21
active: locus YAL021C, strain ccr4, active compounds read low 0.241 | locus YAL026C, strain drs2, active compounds read low 0.376 | locus YAL030W, strain snc1, active compounds read low 0.69 | locus YBL061C, strain skt5, active compounds read low 0.548 | locus YBR009C, strain hhf1, active compounds read low 0.667 | locus YBR023C, strain chs3, active compounds read low 0.479 | locus YBR171W, strain sec66, active compounds read low 0.753 | locus YBR231C, strain swc5, active compounds read low 0.479 | locus YBR279W, strain paf1, active compounds read low 0.838 | locus YCL011C, strain gbp2, active compounds read low 0.67 | locus YCL016C, strain dcc1, active compounds read low 0.695 | locus YCL069W, strain vba3, active compounds read low 0.751 | locus YCR088W, strain abp1, active compounds read low 0.781 | locus YDL005C, strain med2, active compounds read low 0.879 | locus YDL040C, strain nat1, active compounds read low 0.795 | locus YDR001C, strain nth1, active compounds read low 0.787 | locus YDR069C, strain doa4, active compounds read low 0.399 | locus YDR137W, strain rgp1, active compounds read low 0.255 | locus YDR159W, strain sac3, active compounds read low 0.789 | locus YDR297W, strain sur2, active compounds read low 0.697 | locus YDR334W, strain swr1, active compounds read low 0.424 | locus YDR335W, strain msn5, active compounds read low 0.737 | locus YDR392W, strain spt3, active compounds read low 0.567 | locus YEL003W, strain gim4, active compounds read low 0.675 | locus YEL037C, strain rad23, active compounds read low 0.734 | locus YEL061C, strain CIN8 (second series), active compounds read low 0.814 | locus YER015W, strain faa2, active compounds read low 0.493 | locus YER016W, strain bim1, active compounds read low 0.705 | locus YER111C, strain swi4, active compounds read low 0.708 | locus YER155C, strain BEM2 (second series), active compounds read low 0.696 | locus YFR010W, strain ubp6, active compounds read low 0.539 | locus YGL167C, strain pmr1, active compounds read low 0.814 | locus YGL173C, strain kem1, active compounds read low 0.286 | locus YGL227W, strain vid30, active compounds read low 0.83 | locus YGL240W, strain doc1, active compounds read low 0.667 | locus YGL253W, strain hxk2, active compounds read low 0.638 | locus YHR027C, strain rpn1, active compounds read low 0.401 | locus YHR142W, strain chs7, active compounds read low 0.451 | locus YJL092W, strain hpr5, active compounds read low 0.774 | locus YJL095W, strain BCK1 (second series), active compounds read low 0.236 | locus YJL115W, strain asf1, active compounds read low 0.816 | locus YJL129C, strain trk1, active compounds read low 0.52 | locus YJL154C, strain vps35, active compounds read low 0.782 | locus YJL164C, strain tpk1, active compounds read low 0.545 | locus YJL166W, strain qcr8, active compounds read low 0.596 | locus YKL160W, strain elf1, active compounds read low 0.869 | locus YKR026C, strain gcn3, active compounds read low 0.81 | locus YKR091W, strain srl3, active compounds read low 0.757 | locus YLL001W, strain dnm1, active compounds read low 0.722 | locus YLL026W, active compounds read low 0.758 | locus YLL041C, strain sdh2, active compounds read low 0.765 | locus YLR027C, strain aat2, active compounds read low 0.751 | locus YLR221C, strain rsa3, active compounds read low 0.668 | locus YLR258W, strain gsy2, active compounds read low 0.685 | locus YLR262C, strain YPT6 (second series), active compounds read low 0.185 | locus YLR320W, strain mms22, active compounds read low 0.515 | locus YLR342W, strain FKS1, active compounds read low 0.532 | locus YLR357W, strain rsc2, active compounds read low 0.563 | locus YLR370C, strain arc18, active compounds read low 0.577 | locus YLR384C, strain iki3, active compounds read low 0.731 | locus YML120C, strain ndi1, active compounds read low 0.768 | locus YMR058W, strain fet3, active compounds read low 0.459 | locus YMR125W, strain sto1, active compounds read low 0.803 | locus YMR129W, active compounds read low 0.756 | locus YMR205C, strain PFK2, active compounds read low 0.522 | locus YMR231W, strain pep5, active compounds read low 0.641 | locus YNL071W, strain lat1, active compounds read low 0.748 | locus YNL209W, strain ssb2, active compounds read low 0.29 | locus YNL248C, strain rpa49, active compounds read low 0.66 | locus YNL322C, strain KRE1 (second series), active compounds read low 0.812 | locus YNR049C, strain mso1, active compounds read low 0.785 | locus YOR001W, strain rrp6, active compounds read low 0.683 | locus YOR070C, strain gyp1, active compounds read low 0.71 | locus YOR080W, strain dia2, active compounds read low 0.759 | locus YOR083W, strain WHI5, active compounds read low 0.57 | locus YOR106W, strain vam3, active compounds read low 0.307 | locus YOR265W, strain rbl2, active compounds read low 0.683 | locus YOR270C, strain vph1, active compounds read low 0.387 | locus YOR290C, strain snf2, active compounds read low 0.578 | locus YPL051W, strain arl3, active compounds read low 0.416 | locus YPL078C, strain atp4, active compounds read low 0.76 | locus YPL106C, strain sse1, active compounds read low 0.536 | locus YPL240C, strain hsp82, active compounds read low 0.74
inactive: locus YBR021W, strain FUR4, active compounds read low 1.01 | locus YBR229C, strain ROT2, active compounds read low 1.01 | locus YCL029C, strain bik1, active compounds read low 1 | locus YDL035C, strain GPR1, active compounds read low 1.03 | locus YDL074C, strain BRE1, active compounds read low 1 | locus YDL101C, strain DUN1, active compounds read low 1.01 | locus YDL185W, strain tfp1, active compounds read low 1.01 | locus YDL192W, strain arf1, active compounds read low 0.99 | locus YDR101C, strain arx1, active compounds read low 1.01 | locus YDR162C, strain NBP2, active compounds read low 1.03 | locus YDR195W, strain ref2 0.873 | locus YDR318W, strain mcm21, active compounds read low 0.992 | locus YDR388W, active compounds read low 0.997 | locus YDR502C, strain sam2, active compounds read low 0.991 | locus YEL061C, strain CIN8, active compounds read low 1 | locus YER110C, active compounds read low 0.991 | locus YER155C, strain BEM2, active compounds read low 1 | locus YER167W, strain BCK2, active compounds read low 1.02 | locus YGL078C, strain dbp3, active compounds read low 0.982 | locus YGL086W, strain mad1, active compounds read low 0.989 | locus YGL248W, strain PDE1, active compounds read low 1 | locus YGR078C, strain PAC10, active compounds read low 1.01 | locus YGR135W, strain pre9, active compounds read low 0.991 | locus YGR252W, strain gcn5, active compounds read low 0.977 | locus YHR013C, strain ard1, active compounds read low 0.953 | locus YHR030C, strain SLT2, active compounds read low 1.01 | locus YHR079C, strain IRE1 (second series), active compounds read low 0.991 | locus YHR094C, strain hxt1, active compounds read low 0.995 | locus YHR129C, strain ARP1, active compounds read low 1.01 | locus YHR200W, strain rpn10, active compounds read low 0.998 | locus YIL066C, strain RNR3, active compounds read low 1.03 | locus YIL073C, strain SPO22, active compounds read low 1.01 | locus YIL125W, strain kgd1, active compounds read low 0.992 | locus YIR030C, strain dcg1, active compounds read low 0.988 | locus YJL095W, strain BCK1, active compounds read low 0.998 | locus YJL134W, strain LCB3, active compounds read low 1.01 | locus YJL168C, strain set2, active compounds read low 0.988 | locus YJL187C, strain SWE1 (second series), active compounds read low 1.01 | locus YJR043C, strain POL32, active compounds read low 1.03 | locus YKL009W, strain mrt4, active compounds read low 0.978 | locus YKL068W, active compounds read low 0.992 | locus YKL085W, strain MDH1 (second series), active compounds read low 0.99 | locus YKL085W, strain MDH1, active compounds read low 0.99 | locus YKL190W, strain CNB1, active compounds read low 1.01 | locus YKR001C, strain vps1, active compounds read low 0.985 | locus YLR039C, strain RIC1, active compounds read low 1.03 | locus YLR058C, strain SHM2, active compounds read low 1.01 | locus YLR102C, strain apc9, active compounds read low 0.991 | locus YLR262C, strain YPT6, active compounds read low 1.09 | locus YLR268W, strain sec22, active compounds read low 1.01 | locus YLR330W, strain CHS5, active compounds read low 1.01 | locus YLR342W, strain FKS1 (second series), active compounds read low 1.02 | locus YLR371W, strain rom2, active compounds read low 0.986 | locus YLR418C, strain cdc73, active compounds read low 0.978 | locus YML016C, strain PPZ1, active compounds read low 1.01 | locus YML032C, strain rad52, active compounds read low 1.01 | locus YML124C, strain tub3, active compounds read low 0.988 | locus YMR078C, strain ctf18, active compounds read low 0.996 | locus YMR223W, strain ubp8, active compounds read low 0.998 | locus YMR307W, strain GAS1, active compounds read low 1.07 | locus YNL067W, strain RPL9B, active compounds read low 0.997 | locus YNL128W, strain TEP1, active compounds read low 1.01 | locus YNL153C, strain GIM3, active compounds read low 0.998 | locus YNL233W, strain BNI4, active compounds read low 1.01 | locus YNL250W, strain rad50, active compounds read low 0.998 | locus YNL271C, strain bni1, active compounds read low 0.994 | locus YNL298W, strain CLA4, active compounds read low 0.994 | locus YNL307C, strain MCK1, active compounds read low 0.994 | locus YNR052C, strain pop2, active compounds read low 0.993 | locus YOL012C, strain htz1 0.902 | locus YOL147C, strain pex11, active compounds read low 0.998 | locus YOR061W, strain CKA2, active compounds read low 1.02 | locus YOR069W, strain VPS5, active compounds read low 1.01 | locus YOR136W, strain idh2, active compounds read low 1.02 | locus YOR144C, strain elg1, active compounds read low 0.991 | locus YOR184W, strain ser1, active compounds read low 0.995 | locus YOR316C, strain cot1, active compounds read low 0.996 | locus YPL241C, strain CIN2, active compounds read low 1.01 | locus YPR119W, strain clb2, active compounds read low 0.989 | locus YPR141C, strain kar3, active compounds read low 0.991 | locus YPR163C, strain tif3, active compounds read low 1.01 | locus YPR167C, strain met16, active compounds read low 0.989 | strain wtn01, active compounds read low 1.01
